Dicer inh = blocks human Dicer maturation of pre-miR-21; Q9UPY3; cat-ELCCA pre-miR-21 Dicer processing, chemiluminescence; active compounds read high; z-score at 25 µM; 47,000 tested, 6% active; AID 1347074; in the data active = z-score above about 3, passing the limit was not always enough;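 also: plate controls were vehicle for no effect and no enzyme for full effect; higher signal means more uncleaved substrate so more Dicer inhibition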
The depositor's hits bear a star. Only a selection was taken, and hits are over-represented in it overall.

SMILES | Dicer inh
CC(C)c1nn2c(=O)c(NC(=O)c3ccc(F)cc3)cnc2s1 | -0.02
COc1ccc2c(c1)CCCN2C(=O)c1sc2ccccc2c1Cl | -1.1
CC1CN(c2ccc(N)cc2C(=O)O)CC(C)O1 (centres undefined) | 0.91
COc1ccc(C2CC(=O)C3=C(C2)Nc2ccccc2NC3c2ccc(OC)c(O)c2)cc1 (centres undefined) | 1
Cc1cccc(N2C(=O)CC(n3ccnc3)C2=O)c1C (centres undefined) | 3.5*
Cc1cc(C2CCCCC2)ccc1O | 5.6*
COC(=O)c1sc(N2CCCC2)c(C#N)c1-c1cccs1 | -2.2
Cc1nnc2c(N3CCN(Cc4ccccc4)CC3)nc3ccccc3n12 | -0.28
CC1=C(C(=O)OC(C)C)C(c2ccc(F)cc2)C2=C(CC(c3cccs3)CC2=O)N1 (centres undefined) | 0.94
CCc1c(C)nc(N2CCOCC2)[nH]c1=O | -0.93
COc1ccc(C2Nc3c(C)cc(C)cc3-c3cc(C)nn32)cc1 (centres undefined) | 2.5
CCOC(=O)c1cnc(C(F)(F)F)nc1N/N=C\c1c(Cl)cccc1Cl | -0.27
CCc1ccc(C(Nc2ccccn2)c2ccc3cccnc3c2O)cc1 (centres undefined) | 8.3
CCOC(=O)C1=C(C)N2CCCN=C2S1 | 3.3*
CC(C)(C)NC(=O)c1nn2c(c1Cl)NC(c1ccco1)CC2C(F)(F)F (centres undefined) | 3.2*
ONC(=Nc1ccc(C(F)(F)F)cc1)c1c(F)cccc1F | 0.5
CCS(=O)(=O)N1CCN(CC2CC=CCC2)CC1 (centres undefined) | 3.7*
CN(C)c1ccc(-c2nnc3n2N=C(c2ccc(Br)cc2)CS3)cc1 | 1.5
O=C1CCC(=O)N1CNc1cc(C(F)(F)F)cc(C(F)(F)F)c1 | 3.9*
CSc1sc(C(=O)NNC(=O)c2ccc(Cl)cc2)cc1S(=O)(=O)C(C)C | 2.4
CS(=O)(=NS(=O)(=O)c1ccc(Cl)s1)c1ccc(Cl)cc1 (centres undefined) | 9.3
Cc1ccc(/C=C/c2nc(-c3ccccc3O)n[nH]2)o1 | 2.9
O=C(c1cnn2c1NC(c1ccc(F)cc1)CC2C(F)(F)F)N1CCCCC1 (centres undefined) | 0.98
CC1(C)CC(=O)c2sc(NC(=O)CSc3nc(-c4ccccc4)c(C#N)c(=O)[nH]3)nc2C1 | 4.1*
N=c1scc(-c2ccc(Cl)cc2)n1-c1ccccc1N1CCOCC1 | 0.25
SMILES | Dicer inh
CCOC(=O)c1cn(-c2ccc(Cl)cc2)nn1 | -0.67
COc1ccccc1C1Nc2c(C)cccc2-c2cc(C)nn21 (centres undefined) | 3.9*
COc1ccccc1Nc1cccccc1=O | 2.7
COCCN1CNc2c(c(=O)n(C)c(=O)n2C)C1 | 3.5*
CCc1c(C)nc(N2CCN(Cc3ccc4c(c3)OCO4)CC2)[nH]c1=O | 3.9*
C=CCOc1cccc(C(Nc2cc(C)ccn2)c2ccc3cccnc3c2O)c1 (centres undefined) | 8.3*
CN(C)/C=C/C(=O)c1cccc(C#N)c1 | -0.24
Cn1c(=O)c2c(nc(N3CCCCC3)n2Cc2ccc(Cl)cc2)n(C)c1=O | 0.07
CCN(CC)CCn1c(NCc2ccc(N(C)C)cc2)nc2ccccc21 | 4.4*
Cc1cc(C)c2oc(-c3cc(N)ccc3Cl)nc2c1 | 2.3
Cn1c(=O)c2cc3ccccc3nc2c2c(=O)n(-c3ccccc3)c(=O)n(-c3ccccc3)c21 | -5
Cc1ccc(/C(O)=C/C(=O)C(=O)NNC(=O)c2cc(C)nc3ccccc23)cc1 | 3.2*
CC(=O)N1N=C(c2cc(C)ccc2[N+](=O)[O-])OC1c1ccc(N(C)C)cc1 (centres undefined) | -2.8
Cc1ccc(Oc2ncc(C(F)(F)F)cc2Cl)c2c1CCC2 | -0.2
Cc1nc2n(CCN3CCOCC3)c3ccccc3n2n1 | 1.2
O=C(Nc1ccc(Cl)cc1)N1N=C2c3ccccc3CCC2C1c1cccs1 (centres undefined) | -0.38
O=S(=O)(NNC(=S)Nc1ccccc1F)c1ccc(Cl)cc1 | 0.15
Cc1cc(C)c(C(=O)CC2(O)C(=O)Nc3ccc(C)cc32)c(C)c1 (centres undefined) | 1.2
COc1ccc(C2Nc3ccc(C(=O)c4ccccc4)cc3NC3=C2C(=O)CCC3)c(OC)c1 (centres undefined) | 1.9
O=c1[nH][nH]c(=O)n1CCCc1cc2cccc3ccc4cccc1c4c32 | 3.7*
c1ccc(CNc2nc3ccccc3n2CCN2CCCCC2)nc1 | 3.5*
COC(=O)c1c(C)nc(C)c2c(=O)oc3ccccc3c12 | 0.08
CC(=O)OC(C)CNc1nc2c([nH]1)c(=O)n(C)c(=O)n2C (centres undefined) | -0.65
CC1(C)Cc2c(c(N3CCOCC3)nc3sc4c(NCCCO)ncnc4c23)CO1 | 7
Nc1ccc(Cc2nc3ccccc3[nH]2)cc1 | 1.3
SMILES | Dicer inh
COc1ccc(NC(=O)c2cc3n(n2)C(C(F)(F)F)CC(c2ccco2)N3)cc1 (centres undefined) | -1.3
CC(=O)Nc1ccc(S(=O)(=O)NNc2ncnc3sccc23)cc1 | 0.97
Fc1ccc(CSc2nnnn2-c2cccc(Cl)c2)cc1 | 0.46
CCOC(=O)c1c(SC)nc2c(Cl)cccc2c1N1CCCCC1 | -1.9
CS(=NC(=O)c1ccc(Cl)cc1)c1ccc(OC(=O)c2ccc(Cl)cc2)cc1 (centres undefined) | 1.1
Cc1nnc2n1N=C(c1ccc(Br)cc1)CS2 | -0.52
CC1=C(C(=O)Nc2cc(C)ccn2)C(c2ccc3c(c2)OCO3)C2=C(CCCC2=O)N1 (centres undefined) | 1.4
Cc1cc(C)c2c(=O)c(/C=C3/SC(=S)N(c4cccc(Cl)c4)C3=O)coc2c1 | -1.8
O=C(Nc1c(C(=O)c2ccc(F)cc2)oc2ccccc12)c1ccco1 | -0.64
CSc1ccc(/C=N/Nc2ccc(Cl)cc2Cl)s1 | 5.2
CCOC(=O)C1=C(C)NC(C)=C(C(=O)OC)C1c1cccc([N+](=O)[O-])c1 (centres undefined) | 0.15
CC1=CC(C)(C)N(C(=O)c2ccc(F)cc2)c2cc3c(cc21)OCO3 | 4.6*
COc1cc(C2C(C(=O)OC(C)C)=C(C)NC3=C2C(=O)CC(C)(C)C3)cc(Cl)c1O (centres undefined) | -0.64
N#Cc1ccc(OS(=O)(=O)c2cc(Cl)c(Cl)cc2Cl)cc1 | 1
Oc1ccccc1-c1nc(/C=C/c2ccccc2Cl)no1 | 13
Cc1csc2c(N3CCSCC3)ncnc12 | -1.2
COc1ccccc1Nc1nc2nonc2nc1Nc1cccc(Br)c1 | 1.6
CC(C)(C)OC(=O)N1CCCN(C(=S)Nc2ccccc2N2CCOCC2)CC1 | -0.86
CCCCCCCCNC(C)C(O)c1ccc(SC(C)C)cc1 (centres undefined) | 33
Cc1ccc(C(=O)CC2(O)C(=O)Nc3ccc(Cl)cc32)cc1 (centres undefined) | -0.36
NC(N)=N/N=C/c1ccc(Cl)c(Cl)c1 | 0.83
O=C1CSCN1Cc1c(Cl)cccc1Cl | 0.28
O=C(c1ccc2c(c1)OCO2)N1CCN(Cc2ccc3c(c2)OCO3)CC1 | -0.91
CC(C)(C)NNC(=S)Nc1cccc(C(F)(F)F)c1 | 2.4
CCOc1ccccc1CNc1nc2ccccc2n1CCN(CC)CC | 5.3*
CCOc1cccc(-c2nc3ccc(Br)cc3c(=O)o2)c1 | 1.2
Cc1ccc(S(=O)(=O)N2CCn3c2nc2ccccc23)cc1 | 0.44
